An excerpt weighted towards active compounds, which were near 5% of everything screened.
VACV mCherry inh = qHTS for Stage-Specific Inhibitors of Vaccinia Orthopoxvirus: mCherry Reporter Primary qHTS. Vaccinia virus mCherry reporter infection, fluorescence. Potency, µM (top dose mostly 36.5 µM), inactives show at the highest dose activity change, negative = inhibition, actives largely listed as inhibitors. 0.63% of 310,000 active; calls by dose curve; tested in A549 cells; also: potency is read from the fitted curve at half-maximal effect; nearly all actives have a fitted effect of over 35% in size
LmPK inhibitor = qHTS Assay for Inhibitors of Leishmania Mexicana Pyruvate Kinase (LmPK). Q27686. purified LmPK, Kinase-Glo ATP luminescence, 1 h. Potency, µM (doses to about 57.5 µM), for the others: at the highest dose activity change, negative = inhibition, usual class: inhibitors. 0.37% of 290,000 active; also: potency is read from the fitted curve at half-maximal effect
Target sequence (Q27686 whole entry, looked up): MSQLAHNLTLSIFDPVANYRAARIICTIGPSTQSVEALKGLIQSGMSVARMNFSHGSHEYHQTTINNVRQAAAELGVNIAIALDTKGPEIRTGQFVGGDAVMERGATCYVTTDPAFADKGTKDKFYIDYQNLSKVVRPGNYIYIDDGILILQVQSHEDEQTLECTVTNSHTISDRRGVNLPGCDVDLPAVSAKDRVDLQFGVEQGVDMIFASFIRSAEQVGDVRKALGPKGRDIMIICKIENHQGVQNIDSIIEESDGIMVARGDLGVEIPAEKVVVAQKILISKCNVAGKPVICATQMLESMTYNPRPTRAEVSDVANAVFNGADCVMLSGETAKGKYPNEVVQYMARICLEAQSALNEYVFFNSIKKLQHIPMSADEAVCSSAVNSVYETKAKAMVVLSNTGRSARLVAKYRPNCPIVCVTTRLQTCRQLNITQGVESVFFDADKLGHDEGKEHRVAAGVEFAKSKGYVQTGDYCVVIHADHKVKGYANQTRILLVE
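Purified LmPK (0.1 nM) converted ADP (0.1 mM) to ATP with PEP (0.5 mM) in imidazole buffer pH 7.2 with KCl and MgCl2, 1 h at room temperature. ATP was read by Kinase-Glo luminescence; data normalized to uninhibited and no-enzyme controls.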
TbPYK inhibitor = qHTS of Trypanosoma Brucei Inhibitors; 0.12% of 410,000 active; Potency, µM (titrated, usually from 76.8 µM), for inactives: top-dose activity, negative = inhibition, actives largely listed as inhibitors; AID 624173, 2012; TbPYK enzyme, Kinase-Glo Plus ATP luminescence, 45 min; also: potency is read from the fitted curve at half-maximal effect; nearly all actives have a fitted effect of over 50% in size
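Luminescence from Kinase-Glo Plus, added after a 45-minute room-temperature reaction, served as the end-point read-out. The enzyme and substrate were preincubated with compound before ADP (130 uM final) initiated turnover. Concentration-effect curves came from normalized qHTS data.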
VACV Venus inh = qHTS for Stage-Specific Inhibitors of Vaccinia Orthopoxvirus: Venus Reporter Primary qHTS; 0.46% of 330,000 active; Vaccinia virus Venus reporter expression, fluorescence; Potency, µM (titrated, usually from 36.5 µM), inactives show at the highest dose activity change, negative = inhibition, usual class: inhibitors; calls by dose curve; tested in A549 cells; also: potency is read from the fitted curve at half-maximal effect; nearly all actives have a fitted effect of over 30% in size
HCMV inh = qHTS Assay for inhibitors of the human cytomegalovirus (HCMV); 4.5% of 410,000 active; HFF cells, HCMV-luciferase reporter, 72 h; stronger effect = lower value; activity change, negative = inhibition, % at 57.5 µM; in the data active = activity change below about -60%; inconclusive = no clear call, values can overlap the other calls; inactive = above about -39%
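Screen run at 2 compound doses on HFFs infected with reporter HCMV, MOI 1 PFU/cell. Luciferase activity from cell lysates at 72 h post infection gave inhibition relative to buffer-only and Salinomycin wells.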
Active calls of the source: *; i = inactive; ? = inconclusive; / = no result shown; ! = not active in a repeat. Unless noted, calls follow the shape of the dose curve; as a rule, active = well fitted curve in the direction sought with a large enough effect; inconclusive = small, poorly fitted or top-dose-only effect, or another doubt; inactive = no such curve, though single readings can be large; an effect the other way counts as inactive or inconclusive. % is scaled to controls: 0 for no effect and ±100 for the full control effect.

SMILES | VACV mCherry inh | LmPK inhibitor | TbPYK inhibitor | VACV Venus inh | HCMV inh
Cc1ccc(C(=O)Nc2ccc3c(c2)CCC3)cc1S(=O)(=O)N1CCOCC1 | i | 1% | -6% | -21% | -62*
COc1ccc(OC2OC3COC(c4ccco4)OC3C(O)C2NC(C)=O)cc1 (stereo not given) | i | -1% | 3% | -7% | -37
O=C(c1cccc(Br)c1)N1CCCc2ccccc21 | / | -7% | 0% | / | 22
NC(=S)N=Nc1c(O)[nH]c2cc(F)c(F)cc12 | 3.2µM* | -5% | -3% | 2.2µM* | -29
Nc1c(C(=O)Nc2ccc(Br)cc2)sc2nc(-c3ccco3)ccc12 | ? | 0% | 0% | -29% | -60*
Cc1ccc(OCCC(=O)N(Cc2ccccc2)c2c(N)n(Cc3ccccc3)c(=O)[nH]c2=O)cc1 | -7% | / | 6% | -21% | -81*
O=C(O)Cn1cc(/C=C/[N+](=O)[O-])c2ccccc21 | 8% | 2% | -3% | 9% | 83
CN(c1cccc(Cl)c1)S(=O)(=O)c1cccc(C(=O)Nc2ccc3c(c2)CCC3)c1 | -10% | -1% | 5% | -25% | -87*
CCC(=O)N(Cc1ccco1)Cc1cc2cc3c(cc2[nH]c1=O)OCO3 | i | 5% | 0% | -3% | ?
Cc1c(C)c2ccc(OC(C)C(=O)NC3CCN(Cc4ccccc4)CC3)cc2oc1=O (stereo not given) | i | 0% | -4% | -27% | 46
O=C(NCCN1CCOCC1)C1CC(=O)N(c2cccc(C(F)(F)F)c2)C1 (stereo not given) | -15% | / | 2% | -13% | -39
OCCCNc1ncnc2c1ncn2[C@H]1CN(Cc2ccncc2)C[C@@H](CO)O1 | 24% | / | 8% | 9% | -21
O=C(Nc1ccc(S(=O)(=O)N2CCCCC2)cc1)c1ccc(Cl)nc1 | / | / | 5% | / | -75*
COC(=O)c1ccc(/C=C(\C#N)C(=O)NC(C)c2ccccc2)cc1 (stereo not given) | / | 5% | 3% | / | -95*
CCc1nn(CC(=O)NCCc2ccc(OC)cc2OC)c(=O)c2cc3occc3n12 | -5% | -18% | 2% | -4% | -62*!
OCCCCCN=c1cc(-c2ccccc2)oc2ccc(Cl)cc12 | -29% | 2% | 4% | ? | -62*
COc1ccccc1C(CNC(=S)NCc1ccccc1)N1CCCC1 (stereo not given) | -16% | 5% | -4% | -28% | -72*
Cc1c(Cl)cccc1NC(=S)NNS(=O)(=O)c1ccc([N+](=O)[O-])cc1 | 10µM* | 4% | -12% | ? | -12
Cc1ccc(N2CCN(Cc3nnc(-c4ccc5c(c4)OCO5)o3)CC2)c(C)c1 | -12% | / | 3% | -14% | 4
CS(=O)(=O)Nc1ccc(-c2n[nH]c(=S)n2-c2ccccc2)cc1 | -4% | 10µM* | 0% | 3% | 1
S=c1[nH]nc(-c2ccc(Cl)cc2Cl)n1Cc1ccccc1 | -5% | ? | -27% | 0% | -29
O=C1c2cccc3c([N+](=O)[O-])ccc(c23)C(=O)N1Cc1cccnc1 | -16% | 5% | -6% | 10% | -73*
COc1ccccc1-c1nnc(SCC(=O)Nc2nc(-c3ccccc3)cs2)n1C | / | 5% | 4% | / | -25
Cc1ccc(NC(=O)CN2C(=O)C3C4C=CC(C4)C3C2=O)cc1S(=O)(=O)N(C)C (stereo not given) | -18% | 5% | 7% | -14% | -103*
CC(NC(=O)CSC1=NCCS1)c1ccccc1 (stereo not given) | -2% | -8% | 1% | -6% | -76*
Cn1c(-[n+]2c(-c3ccccc3)cc(-c3ccccc3)cc2-c2ccccc2)nc2c([N+](=O)[O-])cccc21 | -9% | 1% | 7% | ? | -60*
CCOc1ccc(CNC(=O)Cn2c(=O)c3cccn3c3cccnc32)cc1 | 2% | / | 0% | 1% | -24

Screening results (PubChem)
